# From the supplement of paper PMC8975748
# Where a name gives a salt, the structure may show the parent alone.
# System: Saccharomyces cerevisiae BY4741 SeMeCo community
# Experiment: z-score of subpopulation abundance vs DMSO median, subpopulation auxotrophic for L; higher = larger share of this subpopulation than in DMSO controls
# Conditions: 10 µM; 24 h; SM minimal medium; subpopulation (auxotrophy): L
# Method: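 Fluorescent four-plasmid SeMeCo (self-establishing metabolically cooperating S. cerevisiae BY4741 community; plasmids pH-mRuby2, pL-mWasabi, pU-eCFP, pM-TagRFP657) was grown 24 h in minimal SM medium with each Selleck FDA-approved drug at 10 µM in 384-well plates. Cells were fixed and imaged by high-content confocal microscopy. For each auxotrophic subpopulation (and the prototroph), a z-score gives the deviation from the DMSO vehicle-control population median.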
row,Compound,z-score of subpopulation abundance
1,CC[C@@]1(O)C(=O)OCc2c1cc1n(c2=O)Cc2cc3ccccc3nc2-1 [Camptothecin],-0.35
2,Cc1cc(C(C#N)c2ccc(Cl)cc2)c(Cl)cc1NC(=O)c1cc(I)cc(I)c1O (centres undefined) [Closantel],1.28
3,CN(C)C(=O)Oc1cccc([N+](C)(C)C)c1 [Neostigmine Bromide],0.65
4,Cc1cc(O)ccc1Cl [Chlorocresol],-0.62
5,C[N+]1(C)[C@@H]2C[C@@H](OC(=O)[C@H](CO)c3ccccc3)C[C@H]1[C@@H]1O[C@@H]12 [Methscopolamine],0.57
6,CC(C)(O)C(Cl)(Cl)Cl [Chlorobutanol],0.36
7,CC(C)=CCOc1c2occc2cc2ccc(=O)oc12 [Imperatorin],1.37
8,CCOC(=O)Nc1ccc(NCc2ccc(F)cc2)cc1N [Retigabine],-0.58
9,C[C@@H]1O[C@@H](O[C@H]2C[C@@H](O)[C@]3(CO)[C@H]4[C@H](O)C[C@]5(C)[C@@H](C6=CC(=O)OC6)CC[C@]5(O)[C@@H]4CC[C@]3(O)C2)[C@H](O)[C@H](O)[C@H]1O [Ouabain],-0.43
10,CC[C@H]1[C@@H]2C[C@H]3[C@@H]4N(C)c5ccccc5[C@]45C[C@@H]([C@@H]2[C@H]5O)N3[C@@H]1O [Ajmaline],-0.67
11,CN1C(=O)COc2c(C(=O)NC3CN4CCC3CC4)cc(Cl)cc21 (centres undefined) [Azasetron HCl],0.07
12,CN1[C@@H]2CC[C@H]1C[C@@H](OC(=O)[C@H](CO)c1ccccc1)C2 [Hyoscyamine],0.64
13,C#C[C@]1(O)C=C[C@H]2[C@@H]3CCC4=CC(=O)CC[C@@H]4[C@H]3CC[C@@]21CC [Gestodene],0.46
14,O=c1[nH]c2ccccc2n1CCCN1CCC(n2c(=O)[nH]c3cc(Cl)ccc32)CC1 [Domperidone],0.55
15,O=C(O[C@H]1C[C@H]2CC[C@@H](C1)[N+]21CCCC1)C(O)(c1ccccc1)c1ccccc1 [Trospium chloride],-0.17
16,N#Cc1nn(-c2c(Cl)cc(C(F)(F)F)cc2Cl)c(N)c1[S+]([O-])C(F)(F)F (centres undefined) [Fipronil],-0.6
17,C=C[C@H]1CN2CC[C@H]1C[C@H]2[C@H](O)c1ccnc2ccccc12 [Cinchonidine],0.13

row,Compound,z-score of subpopulation abundance
1,CC(=O)OCC1=C(C(=O)O)N2C(=O)C(N)C2SC1 (centres undefined) [7-Aminocephalosporanic acid],0.13
2,CNC1CC(N)C(O)C(OC2OC(CO)C(O)C3OC4(OC(C(N)CO)C(O)C(O)C4O)OC23)C1O (centres undefined) [Hygromycin B],0.12
3,C[C@@H]1CC[C@H]2[C@@H](C)C(=O)O[C@@H]3O[C@@]4(C)CC[C@@H]1[C@]32OO4 [Artemisinin],-0.11
4,CN(C)[C@@H]1C(=O)C(C(N)=O)=C(O)[C@@]2(O)C(=O)C3=C(O)c4c(O)ccc(Cl)c4[C@@](C)(O)[C@H]3C[C@@H]12 [Chlortetracycline HCl],-0.76
5,COc1ccc(C=O)cc1 [p-Anisaldehyde],-0.63
6,C=CN1CCCC1=O.II [Povidone iodine],0.47
7,O=[N+]([O-])C(Br)(CO)CO [Bronopol],-0.82
8,C=C(C)[C@H]1Cc2c(ccc3c2O[C@@H]2COc4cc(OC)c(OC)cc4[C@@H]2C3=O)O1 [Rotenone (Barbasco)],0.46
9,CN1[C@@H]2CC[C@H]1C[C@@H](OC(=O)C(CO)c1ccccc1)C2 (some centres undefined) [Atropine sulfate monohydrate],-0.2
10,C=CCN1C[C@H](C(=O)N(CCCN(C)C)C(=O)NCC)C[C@@H]2c3cccc4[nH]cc(c34)C[C@H]21 [Cabergoline],0.36
11,CCN(CC)CCOC(=O)C(O)(c1ccccc1)c1ccccc1 [Benactyzine hydrochloride],0.45
12,CN(C)[C@@H]1C(=O)C(C(N)=O)=C(O)[C@@]2(O)C(=O)C3=C(O)c4c(O)cccc4[C@@](C)(O)[C@H]3C[C@@H]12 [Tetracycline HCl],-0.47
13,Oc1cccc2cccnc12 [8-Hydroxyquinoline],-1.01
14,COc1ccc2c3c([nH]c2c1)C(C)=NCC3 [Harmaline],2.48
15,CN[C@@H]1[C@@H](O)[C@@H](O[C@@H]2[C@@H](O)[C@H](O[C@H]3O[C@H](CN)CC[C@H]3N)[C@@H](N)C[C@H]2N)OC[C@]1(C)O.CN[C@@H]1[C@@H](O)[C@@H](O[C@@H]2[C@@H](O)[C@H](O[C@H]3O[C@H]([C@@H](C)N)CC[C@H]3N)[C@@H](N)C[C@H]2N)OC[C@]1(C)O.CN[C@@H]1[C@@H](O)[C@@H](O[C@@H]2[C@@H](O)[C@H](O[C@H]3O[C@H]([C@@H](C)NC)CC[C@H]3N)[C@@H](N)C[C@H]2N)OC[C@]1(C)O [Gentamicin Sulfate],-0.91
16,CN1[C@@H]2C[C@@H](OC(=O)[C@H](CO)c3ccccc3)C[C@H]1[C@@H]1O[C@@H]12 [Scopolamine HBr],-0.33
17,CC[C@@H](C(N)=O)N1CCCC1=O [Levetiracetam],0
